Source: the supplement of paper PMC11417369
± gives the standard deviation of the averaged measurements. Whole data set: some 25,000 sequences, median “ln(normalized median fluorescence intensity)” near 7.9, cut for the highest 2% near 11. This excerpt belongs to a sample that is enriched for the highest values.

Tested on: PfAP2-I AP2 domain 3 (GST-tagged)
Assay: gcPBM binding intensity (ln(normalized median fluorescence intensity)); higher = stronger DNA binding
Method in brief: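 GST-tagged P. falciparum DNA-binding domains, expressed in E. coli (about 25 μg on average), were applied for 1 h to an Agilent 4 × 180k array of primer-extended double-stranded 36-bp intergenic genomic probes plus negative controls. The binding buffer was 1× PBS with 1% milk, 0.2 mg/ml BSA, 0.5% salmon testes DNA and 0.03% Triton X-100. Bound protein was detected with Alexa488 anti-GST antibody and scanned at 488 nm. Binding intensity is the highest Masliner-normalised natural-log median intensity across replicate spots of either probe orientation.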

Sequence	gcPBM binding intensity (ln)
GACAATTATATGTAGGTGCATATACAAATTTTTTAA	10.4 ± 0.57
CGTTGGTATTAAAAGGTGCAATGAAATAATATATTA	10.8 ± 0.63
TTTTGATTAAGTGAATTTTTTTATTTATATAAATAT [TGCATGCA_negctrl_site479]	7.54 ± 0.56
GTGCATAAATCATACACACACACATATATAAATATA [CACACA_site7188]	10.5 ± 0.65
GAGAGGTATCAAAAATGTACACATATATATATGTAT [XGTACX_site5611]	7.79 ± 0.47
ATAATAAAAATAAGAGAATAAAAATGCAATTTAATG [CACACA_negctrl_site878]	7.95 ± 0.47
ATAATAATATTATTTTGTACATATGTGCTTATTTAT [XGTACX_site5540]	8.375 ± 0.035
TTTTTTTTTTTTTTCTGTACTTAAAAAGGGGGAGAA [XGTACX_site3799]	8.79 ± 0.7
GCACATATGAATATAATACACACTTGTATTATTAAT [CACACA_site1841]	8.1 ± 0.52
GATTATTTCTAAAAAGTGCATATTTAAAAATCTCCT	9.815 ± 0.035
CCCCCCGTGTTATATACACACATAATCAAATAAAAT [CACACA_site4111]	10.9 ± 0.4
ACTAAACGAATAAATTGTACAAAGAAATATATTCAT [XGTACX_site6766]	7.83 ± 0.54
AAACAAAAAAGTAAGAAAAGGGATGATTGGATCCAA [CACACA_negctrl_site1230]	7.35 ± 0.78
ACTTTAACCTGAACGGTGCATAAAATTTTGGCATTA	10.9 ± 0.35
CCCTGCCTCTCTTTGGTGCGTTGTAACCCTCGAGGA	10.3 ± 0.33
ACTACAAGGCAATACAGTACATATAAATGTCATAAT [XGTACX_site8468]	7.85 ± 0.45
TATTGACATATATTAGTGCAATAATGAAATCAAGTA	10.9 ± 0.43
AAGAGAGAGAAATATGCACACATAAGGGAAATAAAT [CACACA_site8300]	8.895 ± 0.049
TGTGTCCATTGAACAGTGCAATAAAAACTTTTACAT	11.2 ± 0.59
ATTTATATATATATAGGTACACATATTTATATATAA [XGTACX_site8487]	7.58 ± 0.41
TTATATATTTTTACCATACACACATATAATAAATAT [CACACA_site3721]	8.04 ± 0.63
TCGTAAACTTTATGCACACACATATACATATTTCAT [CACACA_site739]	10.2 ± 0.53
ATCATTTTTAATAAATGTACAAGTTTTAAAAAAAAA [XGTACX_site7340]	7.7 ± 0.6
GTGCTAAAAGTATATGCACACACATATATATGCACA [CACACA_site8472]	10.9 ± 0.55

Sequence	gcPBM binding intensity (ln)
TATGGTTTTAAAAAATGTACGCAAGTGCGTTAATTT [XGTACX_site3945]	11.2 ± 0.93
ACTTTAAAAAGATTCACACAAAATATATAAAAATAT [CACACA_site5334]	7.75 ± 0.39
ATTGATTATTTTCTAGTGCATAAAATAATTTTTTTT	10.5 ± 0.51
TTTCTTTATTAAAATATTTTACATATATAATATACG [TGCATGCA_negctrl_site564]	7.92 ± 0.55
ATATATATATATAAAGTGCAAAAATGAAAGTAAGAC [GTGCAC_site9850]	10.4 ± 0.21
ATTATTTAAATGGATGCACACATGCATTAAATAAAA [CACACA_site5831]	8.99 ± 0.82
CAAATATACATATGTAGTACATGTTGTAGATAATTT [XGTACX_site2790]	8.01 ± 0.5
GTAATTTTTTTCTATACACACATATATATAATATAT [CACACA_site2655]	8.12 ± 0.58
AGACAATATCTTATTTGTACATATGTATTCCTCATA [XGTACX_site5757]	7.88 ± 0.63
TAATATTTTAATTGTGTGCACATTAATATTATAAAA	10.1 ± 0.16
ATATATATATATAGTGCACACTTAAGAATATAAAGA [CACACA_site4771]	11.5 ± 0.27
TTATATAAAGAATGTACACACAGAAATGCACCCACA [CACACA_site2282]	11 ± 0.57
TATGTGAATAAATAAGCACACATAAACACATATATA [CACACA_site9359]	8.06 ± 0.42
TATATATGTATGTATGTACACACAAAAAATGGAATA [CACACA_site9235]	8.05 ± 0.45
AATAAATAGAAAGAGGTGCTACATTATATTATTTAT	8.73 ± 0.3
GTATAAAAGTAACTAGTGCATTACATATGAATAAAA	11.4 ± 0.6
TTATTAAATTCATAAGTGCATTTATGATTAATTTTT [GTGCAC_site9749]	9.86
AAATCACATAAAACATAATCAAATGAAATATAATCA [CACACA_negctrl_site123]	7.38 ± 0.6
GTGCATAAATCATACACACACACATATATATATATA [CACACA_site2423]	10.4 ± 0.67
ACACCTATAAATTAAGTGCATTTTTTTTGATGTTAT	9.45 ± 0.46
TTATATTAATTTTGTTGTACTATTTGTGCATTAAAT [XGTACX_site4790]	11.1 ± 0.78
TTCATATTCGATAAAGTGCATTAATTTTATTTATCA	11.3 ± 0.73
TCACATTTTGGACACGTGCACATATATTTGATACAT	9.48 ± 0.33
